The full data set covers some 7,900 targets. This sample favours those with a hit. About 0.6% of all pairs of compound and target were hits.
Tests used:
Experiment in all cases: log2 fold change, soluble protein after heating vs DMSO (PISA); higher = thermal stabilisation; K562 cells, 10 uM, 30 min; active = over 0.2 and 3.5 SD of the protein, either way, in both replicates (recomputed)
[1] = compound: C#Cc1cccc(Nc2ncnc3cc(OCCOC)c(OCCOC)cc23)c1 [erlotinib]
Summary of the method: (§1)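 K562 cells (2×10^6 cells/mL) were treated with 10 μM compound for 30 min, and aliquots were heated for 3 min over 48°C-58°C. Pooled aliquots were extracted in PBS with 0.5% NP-40 at 4°C, and the supernatant after 21,000xg for 90 min was measured by TMTpro 16plex LC-MS/MS with channel sums equalised. Reported thermal stability, relative to control samples and from duplicates, is a log2 fold change.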

[2] = compound: C/C(=N\NC(=O)C1=CC(=CC=C1)S(=O)(=O)N2CCOCC2)/C3=C(C=CC(=C3)Cl)O
Summary of the method: as §1

[3] = compound: C1=CC(=C(C=C1Cl)C2=NC3=NC=CN=C3C(=N2)NC4=CC=NC=C4)F
Summary of the method: as §1

[4] = compound: C1=CC(=CC=C1C2=NC3=C(N2)C=C(C=C3)C(=O)N)OC4=CC=C(C=C4)Cl
Summary of the method: as §1

[5] = compound: C1=CC2=C(C=CC(=C2)/C=C\3/C(=O)NC(=NCC4=CC=CS4)S3)N=C1
Summary of the method: as §1

[6] = compound: C1=CC2=NC=CN=C2C=C1/C=C/3\C(=O)NC(=O)S3
Summary of the method: as §1

[7] = compound: C1=CC=C(C=C1)C2=NC(=C(N2)C3=CC=NC=C3)C4=CC(=C(C=C4)Cl)O
Summary of the method: as §1

[8] = compound: C1=CC=C2C(=C1)C3=NNC4=CC=CC(=C43)C2=O
Summary of the method: as §1

[9] = compound: C1CCN(C1)C(=O)NC2=CC=CC(=C2)NC3=NC=C(C(=N3)NCCC4=CN=CN4)Br
Summary of the method: as §1

[10] = compound: C1CN(CCC1(CC2=CC=C(C=C2)Cl)N)C3=NC=NC4=C3C=CN4
Summary of the method: as §1

Measured: log2 fold change

DYRK1A isoform 2 (UniProt Q13627)
inactive: [1] 0.034 | [2] 0.039 | [3] -0.058 | [4] 0.019 | [5] -0.095 | [6] -0.173 | [7] -0.027 | [8] -0.064 | [9] -0.093 | [10] -0.067

EIF4A1 (UniProt P60842)
Chain of UniProt P60842 (P60842 whole entry, looked up): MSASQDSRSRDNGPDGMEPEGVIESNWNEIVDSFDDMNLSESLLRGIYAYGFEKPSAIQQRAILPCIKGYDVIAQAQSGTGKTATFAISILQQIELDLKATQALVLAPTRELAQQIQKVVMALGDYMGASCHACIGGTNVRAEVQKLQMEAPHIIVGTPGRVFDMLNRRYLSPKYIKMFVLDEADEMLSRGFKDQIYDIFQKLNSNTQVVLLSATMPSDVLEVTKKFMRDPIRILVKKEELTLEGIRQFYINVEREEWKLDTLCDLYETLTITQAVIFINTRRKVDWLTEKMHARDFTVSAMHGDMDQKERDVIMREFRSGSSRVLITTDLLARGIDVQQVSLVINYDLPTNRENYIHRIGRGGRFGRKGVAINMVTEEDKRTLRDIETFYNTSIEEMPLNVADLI
inactive: [1] 0.036 | [2] 0.049 | [3] 0.047 | [4] -0.023 | [5] 0.016 | [6] -0.021 | [7] 0.007 | [8] 0.035 | [9] -0.039 | [10] 0.054

EEF1D isoform 2 (UniProt P29692)
Chain of UniProt P29692 (P29692 whole entry, looked up): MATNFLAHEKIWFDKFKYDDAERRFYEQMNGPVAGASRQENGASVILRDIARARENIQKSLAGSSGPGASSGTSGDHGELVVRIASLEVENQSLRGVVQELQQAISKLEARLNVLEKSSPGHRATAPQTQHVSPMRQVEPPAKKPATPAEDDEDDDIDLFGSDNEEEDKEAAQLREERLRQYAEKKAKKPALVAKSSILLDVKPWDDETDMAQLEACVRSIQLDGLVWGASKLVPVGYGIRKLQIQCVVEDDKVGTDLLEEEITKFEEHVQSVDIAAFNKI
inactive: [1] 0 | [2] 0.031 | [3] 0.016 | [4] -0.028 | [5] 0.025 | [6] 0.02 | [7] -0.03 | [8] 0.021 | [9] 0.048 | [10] -0.055

EIF2S3 (UniProt P41091)
Chain of UniProt P41091 (P41091 whole entry, looked up): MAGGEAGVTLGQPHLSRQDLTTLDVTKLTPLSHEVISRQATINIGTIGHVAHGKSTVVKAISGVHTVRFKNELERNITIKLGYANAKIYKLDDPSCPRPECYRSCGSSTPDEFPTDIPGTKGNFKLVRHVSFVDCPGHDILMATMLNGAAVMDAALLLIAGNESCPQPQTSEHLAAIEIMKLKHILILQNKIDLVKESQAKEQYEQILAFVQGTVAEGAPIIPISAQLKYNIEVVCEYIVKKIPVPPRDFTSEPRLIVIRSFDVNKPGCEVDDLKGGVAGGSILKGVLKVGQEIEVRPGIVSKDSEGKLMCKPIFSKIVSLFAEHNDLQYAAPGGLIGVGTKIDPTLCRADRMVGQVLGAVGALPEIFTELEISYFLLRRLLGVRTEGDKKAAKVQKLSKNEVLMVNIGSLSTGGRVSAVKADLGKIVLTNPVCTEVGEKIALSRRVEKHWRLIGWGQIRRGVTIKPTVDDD
inactive: [1] -0.028 | [2] -0.041 | [3] -0.18 | [4] -0.004 | [5] -0.023 | [6] -0.006 | [7] -0.037 | [8] 0.015 | [9] -0.023 | [10] -0.06

DSN1 (UniProt Q9H410)
inactive: [1] 0.07 | [2] 0.042 | [3] -0.002 | [4] 0.024 | [5] -0.019 | [6] -0.009 | [7] -0.018 | [8] 0.006 | [9] 0.004 | [10] -0.091

EEF1B2 (UniProt P24534)
inactive: [1] -0.006 | [2] 0.033 | [3] -0.028 | [4] -0.058 | [5] 0.008 | [6] -0.036 | [7] 0.027 | [8] 0.02 | [9] 0.064 | [10] -0.058

EXOC2 (UniProt Q96KP1)
inactive: [1] 0.07 | [2] 0.083 | [3] -0.027 | [4] -0.045 | [5] 0.05 | [6] 0.006 | [7] -0.013 | [8] 0.054 | [9] -0.014 | [10] -0.119

EIF4E isoform 2 (UniProt P06730)
inactive: [1] 0.084 | [2] -0.035 | [3] 0.056 | [4] -0.073 | [5] 0.01 | [6] 0.168 | [7] 0.074 | [8] 0.152 | [9] 0.181 | [10] 0.146

EDEM2 (UniProt Q9BV94)
Chain of UniProt Q9BV94 (Q9BV94 whole entry, looked up): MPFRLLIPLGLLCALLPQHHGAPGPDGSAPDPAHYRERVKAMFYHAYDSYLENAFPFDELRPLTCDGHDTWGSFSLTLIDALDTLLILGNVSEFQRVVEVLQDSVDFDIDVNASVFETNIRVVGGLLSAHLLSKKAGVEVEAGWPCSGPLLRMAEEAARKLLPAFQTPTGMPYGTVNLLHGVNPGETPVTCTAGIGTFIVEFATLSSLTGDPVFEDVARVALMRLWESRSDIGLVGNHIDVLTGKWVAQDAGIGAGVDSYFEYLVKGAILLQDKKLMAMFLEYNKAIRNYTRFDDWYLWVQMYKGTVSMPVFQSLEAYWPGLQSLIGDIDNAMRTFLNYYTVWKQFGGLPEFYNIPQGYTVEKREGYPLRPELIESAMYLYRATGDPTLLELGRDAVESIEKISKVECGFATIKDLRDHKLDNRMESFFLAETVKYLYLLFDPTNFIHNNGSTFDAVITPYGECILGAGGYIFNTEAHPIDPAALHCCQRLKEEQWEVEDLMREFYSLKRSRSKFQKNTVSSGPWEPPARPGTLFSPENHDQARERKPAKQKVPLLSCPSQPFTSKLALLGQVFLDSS
inactive: [1] -0.025 | [2] 0.023 | [3] -0.009 | [4] 0.09 | [5] 0.132 | [6] -0.318 | [7] 0.012 | [8] 0.081 | [9] -0.018 | [10] 0.05

CUX1 isoform 2 (UniProt Q13948)
inactive: [1] -0.025 | [2] 0.017 | [3] 0.012 | [4] 0.036 | [5] 0.014 | [6] -0.031 | [7] -0.043 | [8] 0.009 | [9] -0.009 | [10] -0.031

EXOC1 (UniProt Q9NV70)
inactive: [1] 0.057 | [2] 0.163 | [3] -0.104 | [4] -0.05 | [5] 0.17 | [6] 0.013 | [7] 0.051 | [8] 0.054 | [9] -0.044 | [10] -0.073

CYBA (UniProt P13498)
inactive: [1] -0.075 | [2] 0.096 | [3] -0.005 | [4] 0.025 | [5] 0.042 | [6] 0.032 | [7] 0.03 | [8] -0.072 | [9] -0.012 | [10] -0.005

ELOC (UniProt Q15369)
Chain of UniProt Q15369 (Q15369 whole entry, looked up): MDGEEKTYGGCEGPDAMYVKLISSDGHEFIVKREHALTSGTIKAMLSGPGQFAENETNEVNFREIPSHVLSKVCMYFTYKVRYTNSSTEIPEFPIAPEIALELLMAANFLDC
inactive: [1] -0.055 | [2] 0.124 | [3] 0.066 | [4] 0.017 | [5] 0.117 | [6] 0.048 | [7] 0.075 | [8] 0.009 | [9] -0.016 | [10] -0.024

DCAF10 (UniProt Q5QP82)
inactive: [1] 0.01 | [2] 0.014 | [3] 0.021 | [4] 0.029 | [5] -0.038 | [6] 0.064 | [7] -0.077 | [8] -0.013 | [9] 0.029 | [10] 0.006

EEF1A1 (UniProt P68104)
Chain of UniProt P68104 (P68104 whole entry, looked up): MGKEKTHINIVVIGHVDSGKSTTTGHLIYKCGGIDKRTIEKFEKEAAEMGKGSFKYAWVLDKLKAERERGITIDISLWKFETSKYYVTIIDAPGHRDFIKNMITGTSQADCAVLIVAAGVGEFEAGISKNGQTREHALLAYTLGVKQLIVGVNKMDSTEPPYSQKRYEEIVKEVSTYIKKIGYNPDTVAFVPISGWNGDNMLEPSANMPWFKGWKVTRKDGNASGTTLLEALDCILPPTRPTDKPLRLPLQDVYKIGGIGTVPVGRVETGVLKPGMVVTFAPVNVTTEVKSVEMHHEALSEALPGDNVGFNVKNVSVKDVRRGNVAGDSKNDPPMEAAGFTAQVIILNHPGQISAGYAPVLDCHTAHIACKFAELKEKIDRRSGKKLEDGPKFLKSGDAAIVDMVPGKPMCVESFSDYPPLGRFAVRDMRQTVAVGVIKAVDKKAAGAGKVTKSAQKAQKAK
inactive: [1] -0.083 | [2] 0.119 | [3] 0.051 | [4] 0.062 | [5] -0.062 | [6] -0.343 | [7] 0.195 | [8] 0.135 | [9] -0.055 | [10] 0.122

ERCC6 (UniProt Q03468)
inactive: [1] -0.036 | [2] 0.06 | [3] 0.028 | [4] -0.063 | [5] -0.096 | [6] -0.224 | [7] -0.052 | [8] 0.003 | [9] -0.065 | [10] 0.106

FAM177A1 isoform 2 (UniProt Q8N128)
inactive: [1] 0.048 | [2] 0.042 | [3] 0.038 | [4] 0.023 | [5] 0.036 | [6] 0.02 | [7] 0.024 | [8] -0.037 | [9] 0.109 | [10] 0.044

DDX39A (UniProt O00148)
inactive: [1] 0.038 | [2] 0.027 | [3] 0.031 | [4] -0.03 | [5] -0.026 | [6] -0.068 | [7] -0.026 | [8] -0.059 | [9] -0.007 | [10] -0.019

EXOC4 (UniProt Q96A65)
inactive: [1] 0.131 | [2] 0.159 | [3] 0.044 | [4] -0.071 | [5] 0.09 | [6] 0.033 | [7] -0.036 | [8] -0.018 | [9] -0.02 | [10] -0.083

CUEDC2 (UniProt Q9H467)
inactive: [1] 0.016 | [2] -0.023 | [3] 0.047 | [4] 0.023 | [5] -0.021 | [6] 0.117 | [7] -0.074 | [8] 0.008 | [9] -0.071 | [10] -0.006

DPH5 isoform 5 (UniProt Q9H2P9)
inactive: [1] 0 | [2] 0.054 | [3] 0.093 | [4] 0.037 | [5] 0.022 | [6] 0.03 | [7] 0.041 | [8] 0.005 | [9] 0.004 | [10] 0.052

DCAF6 isoform 3 (UniProt Q58WW2)
Chain of UniProt Q58WW2 (Q58WW2 whole entry, looked up): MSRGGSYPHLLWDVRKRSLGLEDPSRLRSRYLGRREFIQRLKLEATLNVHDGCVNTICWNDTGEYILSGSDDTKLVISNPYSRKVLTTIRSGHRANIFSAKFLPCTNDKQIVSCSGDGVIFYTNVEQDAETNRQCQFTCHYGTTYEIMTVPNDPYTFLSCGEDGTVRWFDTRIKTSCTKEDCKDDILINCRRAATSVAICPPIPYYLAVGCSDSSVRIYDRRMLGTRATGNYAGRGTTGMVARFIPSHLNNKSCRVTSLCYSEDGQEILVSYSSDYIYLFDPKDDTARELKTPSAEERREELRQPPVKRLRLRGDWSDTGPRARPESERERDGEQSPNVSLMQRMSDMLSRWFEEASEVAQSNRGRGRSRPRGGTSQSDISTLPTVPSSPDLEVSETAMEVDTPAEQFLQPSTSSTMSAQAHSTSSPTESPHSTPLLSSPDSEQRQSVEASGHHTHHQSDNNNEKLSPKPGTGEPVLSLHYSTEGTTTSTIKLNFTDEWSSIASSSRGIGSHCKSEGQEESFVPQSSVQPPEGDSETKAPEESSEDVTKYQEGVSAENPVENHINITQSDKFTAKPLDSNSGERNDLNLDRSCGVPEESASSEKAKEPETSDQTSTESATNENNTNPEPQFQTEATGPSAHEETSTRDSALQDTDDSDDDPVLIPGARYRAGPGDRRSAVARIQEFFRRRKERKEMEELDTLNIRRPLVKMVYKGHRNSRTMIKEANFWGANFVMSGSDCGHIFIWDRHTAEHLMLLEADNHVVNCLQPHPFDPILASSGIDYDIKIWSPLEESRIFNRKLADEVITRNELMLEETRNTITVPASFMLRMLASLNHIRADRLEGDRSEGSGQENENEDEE
inactive: [1] 0.035 | [2] 0 | [3] 0.035 | [4] 0.014 | [5] 0.007 | [6] 0.045 | [7] 0.008 | [8] -0.036 | [9] 0.042 | [10] 0.055

CTSC (UniProt P53634)
inactive: [1] -0.002 | [2] 0.016 | [3] 0.022 | [4] -0.031 | [5] 0.014 | [6] 0.004 | [7] 0.028 | [8] 0.009 | [9] -0.02 | [10] 0.138

EXOC7 (UniProt Q9UPT5)
inactive: [1] 0.032 | [2] 0.074 | [3] 0.001 | [4] -0.042 | [5] 0.048 | [6] 0.016 | [7] 0.011 | [8] -0.016 | [9] -0.023 | [10] -0.014

DIP2A (UniProt Q14689)
inactive: [1] -0.002 | [2] 0.07 | [3] 0.055 | [4] 0.103 | [5] -0.145 | [6] 0.076 | [7] 0.037 | [8] 0.043 | [9] 0.03 | [10] 0.053

DTYMK (UniProt P23919)
Chain of UniProt P23919 (P23919 whole entry, looked up): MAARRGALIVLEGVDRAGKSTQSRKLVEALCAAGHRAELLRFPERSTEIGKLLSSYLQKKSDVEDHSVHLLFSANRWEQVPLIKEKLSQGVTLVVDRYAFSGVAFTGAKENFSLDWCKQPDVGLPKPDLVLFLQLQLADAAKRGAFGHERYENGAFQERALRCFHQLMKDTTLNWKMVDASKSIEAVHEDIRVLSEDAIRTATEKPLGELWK
inactive: [1] -0.007 | [2] 0.025 | [3] 0.013 | [4] 0.04 | [5] -0.027 | [6] 0.044 | [7] -0.017 | [8] 0.095 | [9] 0.015 | [10] 0.016

EXOC6 (UniProt Q8TAG9)
Chain of UniProt Q8TAG9 (Q8TAG9 whole entry, looked up): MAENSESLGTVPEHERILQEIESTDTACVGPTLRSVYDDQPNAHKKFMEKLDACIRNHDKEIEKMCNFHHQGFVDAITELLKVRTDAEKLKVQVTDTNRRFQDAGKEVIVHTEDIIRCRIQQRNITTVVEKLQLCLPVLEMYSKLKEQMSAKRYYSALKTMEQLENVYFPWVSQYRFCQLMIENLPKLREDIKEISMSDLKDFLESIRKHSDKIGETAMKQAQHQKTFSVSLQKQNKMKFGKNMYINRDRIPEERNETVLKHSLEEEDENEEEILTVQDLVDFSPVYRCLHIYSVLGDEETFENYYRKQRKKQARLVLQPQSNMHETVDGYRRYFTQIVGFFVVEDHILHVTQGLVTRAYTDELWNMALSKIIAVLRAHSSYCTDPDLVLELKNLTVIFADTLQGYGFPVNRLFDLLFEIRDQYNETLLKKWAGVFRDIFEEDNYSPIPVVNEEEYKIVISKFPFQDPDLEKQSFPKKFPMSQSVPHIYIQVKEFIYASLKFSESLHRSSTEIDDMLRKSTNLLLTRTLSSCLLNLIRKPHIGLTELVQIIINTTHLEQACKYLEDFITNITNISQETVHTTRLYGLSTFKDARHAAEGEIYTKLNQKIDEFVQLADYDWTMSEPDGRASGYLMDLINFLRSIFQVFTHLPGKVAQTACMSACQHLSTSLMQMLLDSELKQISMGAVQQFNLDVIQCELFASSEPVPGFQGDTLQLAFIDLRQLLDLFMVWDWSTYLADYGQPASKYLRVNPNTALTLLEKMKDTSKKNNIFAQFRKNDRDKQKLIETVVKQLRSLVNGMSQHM
inactive: [1] 0.073 | [2] 0.127 | [3] 0.006 | [4] -0.025 | [5] 0.096 | [6] 0.076 | [7] 0.069 | [8] 0.003 | [9] -0.045 | [10] -0.042

DHRS3 (UniProt O75911)
Chain of UniProt O75911 (O75911 whole entry, looked up): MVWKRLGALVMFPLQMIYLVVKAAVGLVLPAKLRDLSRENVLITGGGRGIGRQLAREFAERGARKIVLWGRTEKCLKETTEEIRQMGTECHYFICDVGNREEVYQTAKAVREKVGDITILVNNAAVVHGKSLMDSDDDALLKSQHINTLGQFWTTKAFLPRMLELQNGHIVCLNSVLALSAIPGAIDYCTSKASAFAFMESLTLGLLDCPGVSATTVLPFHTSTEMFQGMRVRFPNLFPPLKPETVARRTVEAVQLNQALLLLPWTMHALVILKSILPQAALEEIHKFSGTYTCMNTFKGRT
inactive: [1] 0.116 | [2] 0.041 | [3] 0.11 | [4] 0.018 | [5] 0.155 | [6] -0.037 | [7] 0.024 | [8] 0.074 | [9] 0.005 | [10] 0.191

CTSV (UniProt O60911)
Chain of UniProt O60911 (O60911 whole entry, looked up): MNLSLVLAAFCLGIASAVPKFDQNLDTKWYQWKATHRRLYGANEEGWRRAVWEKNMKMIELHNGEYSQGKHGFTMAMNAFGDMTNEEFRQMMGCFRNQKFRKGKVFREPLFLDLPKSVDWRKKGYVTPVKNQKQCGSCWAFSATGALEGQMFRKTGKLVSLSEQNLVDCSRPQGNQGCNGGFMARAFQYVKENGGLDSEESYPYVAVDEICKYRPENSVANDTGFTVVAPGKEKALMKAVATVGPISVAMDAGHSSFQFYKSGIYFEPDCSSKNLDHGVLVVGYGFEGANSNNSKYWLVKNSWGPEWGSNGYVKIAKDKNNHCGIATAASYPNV
inactive: [1] 0.043 | [2] -0.105 | [3] 0.023 | [4] -0.054 | [5] 0.035 | [6] -0.004 | [7] 0.024 | [8] 0.023 | [9] 0.04 | [10] 0.022
